Test results: PubChem BioAssay (Tox21)
Where “and” joins values, the source holds several entries; their conditions need not be identical. Identical values can stand only once. Inconclusive results are not listed. Entries that show only a call come without a potency. Where a structure was tested more than once in an assay, its records may differ in their call. Calls of active or inactive are those of the source. Unless noted, calls follow the shape of the dose curve; as a rule, active = well fitted curve in the direction sought with a large enough effect in the repeat runs; inconclusive = weak or mixed curves; inactive = no such curve, though single readings can be large; an effect the other way counts as inactive or inconclusive.

Key:
[1] = qHTS assay for small molecule agonists of the p53 signaling pathway (AID 651631; calls by dose curve; also: nearly all actives have a fitted effect of over 15% in size; also: potency is read from the fitted curve at half-maximal effect)
Method in brief: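 Fluorescence intensity from cleaved LiveBLAzer B/G substrate (2 h, room temperature) served as the signal. Beforehand, HCT-116 reporter cells bearing p53 response elements were treated 16 h at 37 °C with DMSO-dissolved compounds.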

[2] = qHTS assay for small molecules that induce genotoxicity in human embryonic kidney cells expressing luciferase-tagged ATAD5 (AID 651632); also: nearly all actives have a fitted effect of over 15% in size
Method in brief: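 Quantitative HTS in HEK293T expressing luciferase-tagged ATAD5, whose levels rise upon DNA damage. Exposure ran 16 hr at 37C and 5% CO2, with luminescence read 30 min after Amplite addition at room temperature.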

[3] = qHTS assay for small molecule agonists of the p53 signaling pathway - cell viability (AID 651633; calls by dose curve; also: nearly all actives have a fitted effect of over 30% in size; also: potency is read from the fitted curve at half-maximal effect)
Method in brief: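 p53RE-bla cells, seeded at 4,000 per well and rested 5 h at 37 C/5% CO2, received compounds in DMSO for 16 h at 37 C. CellTiter-Glo was then added, and luminescence was read after 30 min at room temperature to gauge cytotoxicity.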

[4] = qHTS assay for small molecules that induce genotoxicity in human embryonic kidney cells expressing luciferase-tagged ATAD5 - cell viability (AID 651634; calls by dose curve; also: nearly all actives have a fitted effect of over 25% in size)
Method in brief: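 After 15.5 hr incubation with compound at 37C, 5% CO2, HEK293T ATAD5-luciferase cells received CellTiter-Fluor reagent; fluorescence intensity was quantified following 30 min at 37C.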

[5] = qHTS assay for small molecule disruptors of the mitochondrial membrane potential - cell viability (AID 720634; calls by dose curve; also: nearly all actives have a fitted effect of over 20% in size; also: potency is read from the fitted curve at half-maximal effect)
Method in brief: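 ATP-based luminescent viability readout (CellTiter-Glo, 30 min, room temperature) in HepG2 cells multiplexed with the m-MPI membrane potential dye; compound exposure lasted 1 hr at 37 C.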

[6] = qHTS assay to test for compound auto fluorescence at 590 nm (red) in HepG2 cells (AID 720674)
Method in brief: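 Rose Bengal sodium served as the red fluorophore standard. HepG2 monolayers (overnight attachment, MEM with 10% FBS) were exposed to test compounds for 1 hr at 37 C and read at Ex 540/Em 590 nm.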

[7] = qHTS assay to test for compound auto fluorescence at 535 nm (green) in HepG2 cells (AID 720675)
[8] = qHTS assay to test for compound auto fluorescence at 460 nm (blue) in HEK293 cells (AID 720678)
Method in brief: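 Auto fluorescence in the blue band was quantified as triamterene equivalency. HEK293 cells were seeded at 2,000/well, dosed after a 4-5 hr attachment, and kept overnight at 37C before the 405/460 nm reading.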

[9] = qHTS assay to test for compound auto fluorescence at 590 nm (red) in HEK293 cells (AID 720679)
Method in brief: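 Autofluorescence equivalency to Rose Bengal sodium, 540/590nm, in HEK293 cells exposed overnight to 23 nL compound per well.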

[10] = qHTS assay for small molecule disruptors of the mitochondrial membrane potential (AID 720635); also: potency is read from the fitted curve at half-maximal effect
Method in brief: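 HepG2 cells (2,000/well) attached overnight at 37C, then took compound for 1 hr at 37C, 5% CO2. Mito-MPS dye was added for 30 min; fluorescence was read at 490/535 nm (monomers) and 540/590 nm (aggregates).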

Compound | Potency [1] | Potency [2] | Potency [3] | Potency [4] | Potency [5] | outcome [6] | outcome [7] | outcome [8] | outcome [9] | Potency [10]
C#C[C@]1(O)CC[C@H]2[C@@H]3CCC4=CC(=O)CC[C@]4(C)[C@H]3CC[C@@]21C | inactive | inactive | inactive | inactive | inactive | inactive | inactive | inactive | inactive | –
CC(C)N(C(=O)SCC(Cl)=C(Cl)Cl)C(C)C | inactive | inactive | inactive | inactive | – | inactive | inactive | inactive | inactive | 13.5 µM (active)
O=C1C=CC(=O)C=C1 | inactive | inactive | inactive | inactive | inactive | inactive | inactive | inactive | inactive | inactive
CCCCCCOC(=O)c1ccccc1C(=O)OCCCCCC | inactive | inactive | inactive | inactive | inactive | inactive | inactive | inactive | inactive | 27.9 µM (active)
O=P(O)(O)CCCl | inactive | inactive | inactive | inactive | inactive | inactive | inactive | inactive | inactive | inactive
Oc1cc(Cl)ccc1Cl | inactive | inactive | inactive | inactive | inactive | inactive | inactive | inactive | inactive | 28.1 µM (active) and 27.3 µM (active)
CCCCCCCCOC(=O)c1ccccc1C(=O)OCCCCCCCC | inactive | inactive | inactive | inactive | inactive | inactive | inactive | – | inactive | inactive
CC(C)(OOC(C)(C)c1ccccc1)c1ccccc1 | inactive | inactive | inactive | inactive | inactive | inactive | inactive | – | inactive | 60.3 µM (active)
O=[N+]([O-])c1cccc2ccccc12 | inactive | inactive | inactive | inactive | inactive | inactive | inactive | inactive | inactive | –
CC(C)c1ccc(CO)cc1 | inactive | inactive | inactive | inactive | inactive | inactive | inactive | inactive | inactive | –
Nc1ccc(Cl)c(Cl)c1 | inactive | inactive | inactive | inactive | inactive | inactive | inactive | inactive | inactive | inactive
c1ccc(N=Nc2ccccc2)cc1 | inactive | inactive | inactive | inactive | inactive | inactive | inactive | inactive | inactive | inactive
NNC(=S)NN | inactive | inactive | inactive | inactive | inactive | inactive | inactive | inactive | inactive | inactive
C[C@]12CCC(=O)C(O)=C1CC[C@@H]1[C@@H]2CC[C@]2(C)C(=O)CC[C@@H]12 | inactive | inactive | inactive | inactive | inactive | inactive | inactive | inactive | inactive | inactive
c1nc[nH]n1 | inactive | inactive | inactive | inactive | inactive | inactive | inactive | – | inactive | inactive
CCC(C)c1cc([N+](=O)[O-])cc([N+](=O)[O-])c1O (centres undefined) | inactive and 864 nM (active) | inactive | inactive | – | inactive and 1.22 µM (active) | inactive | inactive | inactive | inactive | inactive and 344 nM (active)
O=P(Oc1ccccc1)(Oc1ccccc1)Oc1ccccc1 | inactive | inactive | inactive | – | 13.6 µM (active) | inactive | inactive | inactive | inactive | 242 nM (active) and 1.22 µM (active)
Nn1cnnc1 | inactive | inactive | inactive | – | inactive | inactive | inactive | – | inactive | inactive
Cc1ccccc1[N+](=O)[O-] | inactive | inactive | inactive | – | inactive | inactive | inactive | inactive | inactive | inactive
Oc1c(Cl)c(Cl)c(Cl)c(Cl)c1Cl | 3.37 µM (active) and 3.43 µM (active) | inactive | inactive | – | inactive | inactive | inactive | – | inactive | 3.78 µM (active) and 1.53 µM (active)
CCOC(=O)C(C)OC(=O)c1cc(Oc2ccc(C(F)(F)F)cc2Cl)ccc1[N+](=O)[O-] (centres undefined) | inactive | inactive | inactive | – | – | inactive | inactive | inactive | inactive | 21.6 µM (active) and 61.1 µM (active)
O=C(O)C(F)(F)C(F)(F)C(F)(F)C(F)(F)C(F)(F)C(F)(F)C(F)(F)F | inactive | inactive | inactive | – | inactive | inactive | inactive | inactive | inactive | –
CN(C)C(=O)Nc1ccc(Cl)cc1 | inactive | inactive | inactive | – | inactive | inactive | inactive | – | inactive | inactive
O=C(Nc1ccc(Br)cc1)c1cc(Br)cc(Br)c1O | 8.41 µM (active) and 1.53 µM (active) and 12.2 µM (active) | inactive | 944 nM (active) and 1.08 µM (active) and 2.17 µM (active) | – | inactive | inactive | inactive | inactive | inactive | 1.88 µM (active) and 543 nM (active) and 545 nM (active)
